From the supplement of paper PMC6992640
± gives the standard deviation of the averaged measurements.

The compounds below were run on WHIM30 (cells of a triple-negative basal-like breast cancer xenograft) (assay: cell viability (% of vehicle); higher = less cytotoxic). Settings: 10 µM; 72 h.
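Also: PDX cells carrying CMV promoter-driven luciferase, viability read as total photon flux per second by IVIS imaging following D-luciferin, vehicle control 0.1% DMSO.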

Compound	cell viability
Cc1ccc(-n2[nH]c(C)c(NN=C3C=CC=C(c4cccc(C(=O)O)c4)C3=O)c2=O)cc1C.NCCO.NCCO [Eltrombopag Olamine]	104 ± 17
CCN1CCN(c2cc3c(cc2F)c(=O)c(C(=O)O)cn3C2CC2)CC1 [Enrofloxacin]	80.5 ± 6.2
C[N+]1(C)C2CCC1CC(OC(=O)C(O)c1ccccc1)C2.[Br-] (stereo not drawn) [Homatropine Methylbromide]	50.8 ± 2.7
COc1ccc(C2CNC(=O)C2)cc1OC1CCCC1 (stereo not drawn) [S- (+)-Rolipram]	134 ± 9.9
CO[C@H]1/C=C/O[C@@]2(C)Oc3c(C)c(O)c4c(O)c(c5c(nc6cc(C)ccn65)c4c3C2=O)NC(=O)/C(C)=C\C=C\[C@H](C)[C@H](O)[C@@H](C)[C@H](O)[C@@H](C)[C@H](OC(C)=O)[C@@H]1C [Rifaximin (Xifaxan)]	128 ± 12
O=C(O)C1=COC(OC2OC(CO)C(O)C(O)C2O)C2C(CO)=CCC12 (stereo not drawn) [Geniposidic acid]	143.2 ± 0.61
CCC(CC)C(NC(C)=O)C1C(N=C(N)N)CC(C(=O)O)C1O (stereo not drawn) [Peramivir]	136 ± 24
CC(C)NCC(O)c1ccc(NS(C)(=O)=O)cc1.Cl (stereo not drawn) [Sotalol hydrochloride]	118 ± 2.6
Cc1cc(NS(=O)(=O)c2ccc(N)cc2)no1 [Sulfamethoxazole]	196 ± 4
CC(C)(O)c1ccccc1CCC(SCC1(CC(=O)[O-])CC1)c1cccc(C=Cc2ccc3ccc(Cl)cc3n2)c1.[Na+] (stereo not drawn) [Montelukast Sodium]	156.57 ± 0.11
CCC(C)C(=O)OC1CC(C)C=C2C=CC(C)C(CCC3CC(O)CC(=O)O3)C21 (stereo not drawn) [Lovastatin]	93.17 ± 0.92
Nc1nc(Cl)nc2c1ncn2C1OC(CO)C(O)C1F (stereo not drawn) [Clofarabine]	128.5 ± 0.14
CC(=O)[N-]S(=O)(=O)c1ccc(N)cc1.[Na+] [Sulfacetamide Sodium]	109 ± 3.1
Cc1cccc(C)c1NC(=O)C1CCCCN1C.Cl (stereo not drawn) [Mepivacaine HCl]	166 ± 4.5
Cc1onc(-c2ccccc2Cl)c1C(=O)NC1C(=O)N2C1SC(C)(C)C2C(=O)[O-].O.[Na+] (stereo not drawn) [Cloxacillin Sodium]	199 ± 20
CN1CCC(=C2c3ccccc3C=Cc3ccccc32)CC1.Cl [Cyproheptadine hydrochloride]	116 ± 10
NCCCCC(NC(CCc1ccccc1)C(=O)O)C(=O)N1CCCC1C(=O)O.O.O (stereo not drawn) [Lisinopril dihydrate]	150 ± 8.1
NC(=O)C1CCCc2c1[nH]c1ccc(Cl)cc21 (stereo not drawn)	161 ± 24
CC(=O)O[C@@]12CO[C@@H]1C[C@H](O)[C@@]1(C)C(=O)[C@H](O)C3=C(C)[C@@H](OC(=O)[C@H](O)[C@@H](NC(=O)OC(C)(C)C)c4ccccc4)C[C@@](O)([C@@H](OC(=O)c4ccccc4)[C@H]21)C3(C)C [Docetaxel]	134 ± 5.3
COc1c(C)c2c(c(O)c1CC=C(C)CCC(=O)O)C(=O)OC2 [Mycophenolic acid]	151 ± 1.2
CC(=O)N1CCN(c2ccc(OCC3COC(Cn4ccnc4)(c4ccc(Cl)cc4Cl)O3)cc2)CC1 (single isomer, unassigned; (+)) [(+)-Ketoconazole]	94.8 ± 11
CC1COc2c(N3CCN(C)CC3)c(F)cc3c(=O)c(C(=O)O)cn1c23 (stereo not drawn) [Ofloxacin]	159 ± 11
NC(N)=NS(=O)(=O)c1ccc(N)cc1 [Sulfaguanidine]	118 ± 2.4
Cc1cc(C2CCCCC2)n(O)c(=O)c1 [Ciclopirox]	94.5 ± 12
Cl.NC12CC3CC(CC(C3)C1)C2 [Amantadine HCl]	105 ± 1.4
CCOc1nc2cccc(C(=O)OCc3oc(=O)oc3C)c2n1Cc1ccc(-c2ccccc2-c2nc(=O)o[nH]2)cc1 [Azilsartan Medoxomil]	127 ± 2.7
NNC(=O)c1ccncc1.Nc1ccc(C(=O)O)c(O)c1 [Pasiniazid]	133 ± 5.1
CCOc1cc(N)c(Cl)cc1C(=O)NCC1CN(Cc2ccc(F)cc2)CCO1.O=C(O)CC(O)(CC(=O)O)C(=O)O (stereo not drawn) [Mosapride Citrate]	136 ± 5.5
